A selection: hits, their analogues and other compounds. The true share with any hit is near 3.4%.
14-3-3 Bad PPI: disrupts binding of bovine 14-3-3 zeta to phospho-Bad peptide. P63103. TR-FRET 14-3-3zeta/Dy647-pBad peptide displacement, 1 h. inhibition, % at 21.7 µM. actives 0.71% (n = 220,000);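 active = inhibition above about 70%, limit read from the data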;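 note: 0% = full 14-3-3 plus peptide FRET controls and 100% = background without 14-3-3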
Target sequence (P63103 whole entry, looked up): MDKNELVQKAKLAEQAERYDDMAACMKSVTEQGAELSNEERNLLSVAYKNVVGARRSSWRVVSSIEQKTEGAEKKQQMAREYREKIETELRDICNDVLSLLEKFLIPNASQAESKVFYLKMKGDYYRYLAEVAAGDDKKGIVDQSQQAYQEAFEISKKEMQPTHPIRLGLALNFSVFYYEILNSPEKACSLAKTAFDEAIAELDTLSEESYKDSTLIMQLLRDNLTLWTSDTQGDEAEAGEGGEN
NCF1 inh: p47phox (human) inhibition; p47phox/p22phox peptide binding, fluorescence polarization, 2 h; inhibition, % at 24.7 µM; actives 0.53% (n = 220,000);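 active = inhibition above about 30%, limit read from the data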;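 note: 0% = p47phox with labelled peptide and 100% = labelled peptide alone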
m-calpain inh: blocks pig calpain II enzyme activity; purified calpain II, fluorogenic peptide substrate, 30 min; inhibition, % at 16 µM; actives 0.37% (n = 220,000); AID 1236;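 active = inhibition above about 50%, limit read from the data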
Mcl-1 Bim block: disrupts Bim peptide binding to human Mcl-1; Q07820; Bead-based flow cytometry, Bim peptide-Mcl-1 binding; inhibition, % at 10 µM; actives 0.1% (n = 190,000); AID 1009; in the data active = inhibition above about 40%;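 note: 0% = no compound tracer wells and 100% = peptide blocker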
Target sequence (Q07820 whole entry, looked up): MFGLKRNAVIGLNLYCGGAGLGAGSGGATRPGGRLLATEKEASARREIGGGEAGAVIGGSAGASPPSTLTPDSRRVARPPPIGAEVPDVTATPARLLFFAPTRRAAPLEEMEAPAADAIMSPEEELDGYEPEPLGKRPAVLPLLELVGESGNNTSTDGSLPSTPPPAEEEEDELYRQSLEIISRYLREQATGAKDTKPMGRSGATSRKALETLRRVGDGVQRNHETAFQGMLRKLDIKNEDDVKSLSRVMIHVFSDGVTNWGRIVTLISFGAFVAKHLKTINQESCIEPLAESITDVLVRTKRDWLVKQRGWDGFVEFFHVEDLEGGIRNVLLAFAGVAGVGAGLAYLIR
Mcl1 Noxa PPI: Mcl-1/Noxa interaction inhibition; Q07820; TR-FRET Mcl-1/Noxa peptide binding, 2 h; inhibition, % at 21.7 µM; actives 1.5% (n = 220,000); AID 1022;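 active = compounds that cut the protein-peptide binding signal by more than 50% relative to plate controls in a single-dose test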;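 note: His-tagged Mcl-1 with rhodamine Noxa BH3 peptide and terbium anti-His antibody; 0% = Mcl-1 plus Noxa peptide wells and 100% = peptide-only wells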
Mcl1 Bid PPI: Mcl-1/Bid interaction inhibition. Q07820. TR-FRET Mcl-1/Bid-Dy647 peptide binding, 1536-well. inhibition, % at 21.7 µM. actives 0.97% (n = 220,000). AID 1021;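 active = compounds that cut the binding signal by more than half at the single screening dose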;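 note: His-tagged Mcl-1 with europium anti-His antibody binding Bid BH3 peptide; 0% = Mcl-1 plus peptide wells and 100% = peptide-only wells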
Starred values were filed as active, the others as inactive; i = inactive; nt = no result given; [ ] = remark or other dose.

SMILES | 14-3-3 Bad PPI | NCF1 inh | m-calpain inh | Mcl-1 Bim block | Mcl1 Noxa PPI | Mcl1 Bid PPI
Cc1ccccc1NC(=S)N(Cc1ccccc1)Cc1cccs1 | -8 | -4 | 25 | -1 | -2 | -15
CC(C)(C)c1ccc(/C=C/C(=O)c2ccc(NC3=NCCCS3)cc2)cc1 | -12 | -26 | -45 | -6 | 23 | 11
O=C(N/N=C/c1ccc2c(c1)OCO2)c1sc2cccc(Cl)c2c1Cl | -12 | 4 | -332 | -4 | -20 | -8
Cc1ccnc(Nc2nc3ccccc3o2)n1 | -6 | -8 | 133* | -3 | -8 | -6
CC(=O)N1CCC2(CC1)CC(=O)c1cc(OCC(=O)N3CCOCC3)ccc1O2 | -7 | 3 | i | 0 | 7 | -30
CCOC(=O)CSc1nn(C)c(=S)s1 | 49 | -11 | -21 | 1 | -7 | 57*
O=C(CN1CCN(C(=O)C2COc3ccccc3O2)CC1)Nc1ccc(F)cc1 (stereo unspecified) | -7 | -4 | -3 | nt | -3 | -7
Cc1cccc(N=C2NC(=O)c3cc([N+](=O)[O-])ccc32)c1 | -16 | -8 | 26 | 1 | 16 | -6
CC(Cc1c[nH]c2ccccc12)C(=O)O (stereo unspecified) | 52 | -2 | 16 | 2 | 57* | -72
CN1CCc2cc(Cl)c(O)cc2[C@@H](c2ccccc2)C1 | 0 | 0 | 33 | 0 | -14 | -6
Cc1cc(C(=O)COC(=O)c2cc(O)c3ccccc3c2O)c(C)n1CC1CCCO1 (stereo unspecified) | 73* | 28 | -102 | 0 | 99* | 37
CC(C)Cc1nnc(NC(=O)CSc2nc(-c3ccccc3)cc(=O)[nH]2)s1 | -11 | -22 | 10 | -7 | 11 | -33
C[C@@H](C(=O)Nc1nc2ccc(F)cc2s1)N1C(=O)C2CC=CCC2C1=O (stereo partly specified) | -5 | -4 | -23 | -2 | -8 | 95*
CCN=c1scc(C)n1/N=C/c1cc(Br)c(O)c(OC)c1 | -32 | -10 | -52 | 2 | 63* | -17
CC(C(=O)O)N1C(=O)C2C3CC(C2C1=O)C1C(c2ccccc2)c2sc(=O)[nH]c2SC31 (stereo unspecified) | 8 | 5 | 16 | 0 | 12 | -41
CC(=O)Nc1ccc(C(=O)CSc2nccc(=O)[nH]2)cc1 | -4 | 5 | 3 | -6 | 7 | -27
Cc1ccc(OCc2ccc(C(=O)Nc3nc4ccccc4n3Cc3ccccc3)o2)c([N+](=O)[O-])c1 | 16 | 32* | -87 | -2 | 28 | 68*
CCN(CC)C(=O)CSc1nc2ccc(NC(=O)CSc3nccn3C)cc2s1 | -14 | -23 | -38 | 14 | 56* | 4
COc1ccccc1/C=C1/SC(=O)N(CCC(=O)Nc2ccc(S(=O)(=O)Nc3nccs3)cc2)C1=O | -2 | -48 | -25 | -4 | 78* | -135
O=C(Nc1ccccc1C(=O)O)c1cccc(NC(=O)c2ccc(Br)o2)c1 | 8 | -16 | 51* | -2 | 36 | 16
S=c1[nH]nc(-c2cc(-c3ccccc3)n[nH]2)n1/N=C/c1c(Cl)cccc1Cl | 66 | 9 | -10 | nt | 23 | 12
Cc1[nH]c2ccccc2c1/C=N/NC(N)=S | -2 | -10 | 21 | nt | 6 | -38
CCc1ccc(-n2cccc2/C=C2/C(=N)N3C(=NC2=O)SN=C3S(C)(=O)=O)cc1 | 13 | -93 | 10 | 2 | 94* | -4
CC(=O)Nc1ccc2ccccc2c1 | 92*[fluorescence artefact?] | -9 | 14 | -2 | 8 | -12
COc1cc(/C=N/NC(=O)C(Cc2c[nH]c3ccccc23)NC(=O)OCC(C)C)cc([N+](=O)[O-])c1O (stereo unspecified) | 2 | -1 | -34 | -2 | 52* | -41
SMILES | 14-3-3 Bad PPI | NCF1 inh | m-calpain inh | Mcl-1 Bim block | Mcl1 Noxa PPI | Mcl1 Bid PPI
CC1=NNC(=O)/C1=C\c1cn(-c2ccccc2)nc1-c1cccs1 | 10 | -9 | -26 | -10 | 14 | 34
CN(Cc1ccccc1)C(=S)Nc1ccc2nc3n(c(=O)c2c1)CCCCC3 | -6 | 5 | 8 | 0 | 3 | -42
CCc1ccc(NC(=O)COc2ccc(/C=C(/C#N)c3nc4ccccc4[nH]3)cc2OC)cc1 | 59 | 2 | -207 | -13 | 34 | 56*
CN(C)c1ccc(/C=C/C(=O)c2cc(Cl)ccc2O)cc1 | -14 | 79* | 20 | nt | 20 | -42
Cc1nn(C)c(C(=O)Nc2ccn(Cc3c(F)c(F)cc(F)c3F)n2)c1[N+](=O)[O-] | 7 | 150* | 10 | 1 | 16 | -23
CCOC(=O)NCc1ccc(S(=O)(=O)Nc2ccccc2C)cc1 | -3 | 5 | -2 | 1 | 2 | -14
CCOC(=O)CSc1nnc2n1C(C)(C)Cc1ccccc1-2 | 12 | -2 | 15 | -3 | 92* | -11
COc1ccc(CNc2nc3c(c(=O)n(Cc4ccc(F)cc4)c(=O)n3C)n2C)cc1 | 1 | -24 | 80* | -3 | 1 | -42
Cn1c(N2C(=O)CC(Cc3ccccc3)C2=O)nc2ccccc21 (stereo unspecified) | 67 | -10 | -14 | -2 | -8 | -3
Oc1ccc(/C=N/Nc2cc(N3CCCC3)nc(N3CCCC3)n2)cc1O | -19 | -3 | -62 | 15 | 65* | -69
CC(=O)CCc1c(C)c2cccc(C)c2[nH]c1=O | 2 | 7 | -2 | 0 | 5 | -6
CS(=O)(=O)c1ccc2nc(NC(=O)c3ccc(NS(=O)(=O)c4ccc(F)c(F)c4)cc3)sc2c1 | 72* | -20 | -78 | nt | 6 | 64*
Cc1ccc(S(=O)(=O)/N=C2/C=C(Sc3ncn[nH]3)C(=O)c3ccccc32)cc1 | 88*[fluorescence artefact?] | 53* | -18 | -7 | 98* | 65*
Cn1c(=O)c2c(nc(NCc3ccc4c(c3)OCO4)n2Cc2ccccc2Cl)n(C)c1=O | -3 | -8 | -40 | -4 | 5 | -34
O=C(Oc1ccc(Nc2ncnc3ccccc23)cc1)c1cccnc1 | 82* | 1 | -7 | -2 | 44 | 73*
CC(C)NCCCCOc1ccccc1-c1ccccc1 | -8 | -10 | -18 | -1 | 14 | 19
CCS(=O)(=O)N1CCCC(C(=O)NC2CCCC2)C1 (stereo unspecified) | 89* | 2 | 19 | -1 | 3 | -13
Cc1csc(SCC(=O)NC(=O)NCCC(C)C)n1 | -5 | -12 | 15 | -2 | 15 | -18
COc1cc(/C=N/NC(=O)c2ccccc2O)ccc1OC(=O)CC1SC(=O)NC1=O (stereo unspecified) | -1 | -14 | -1 | nt | 19 | -10
Cc1ccc(C(=O)N2CC(=O)Nc3ccc(F)cc3C2c2ccc(F)cc2)cc1[N+](=O)[O-] (stereo unspecified) | 11 | 8 | 25 | -4 | 9 | 53*
O=C(c1ccc(S(=O)(=O)N2CCCCC2)cc1)N1CCN(CCN2C(=O)c3cccc4cccc(c34)C2=O)CC1 | -5 | -19 | -32 | -1 | 21 | -17
CC(C)(C)NC(=O)c1nn(Cc2ccccc2)c(=O)c2ccccc12 | -20 | -9 | -15 | 0 | 10 | -15
COc1ccc(Cn2c(SCc3ccc(C)cc3)nc3cc(OC)c(OC)cc3c2=N)cc1Cl | 6 | 35* | -14 | -2 | -3 | 15
COc1cccc2c(=S)c(CCC(C)=O)c(C)[nH]c12 | 6 | 3 | -94 | -3 | 100* | 9
CCOc1ccc2nc(NC(=O)C3CCCN(S(=O)(=O)c4cccc5nonc45)C3)sc2c1 (stereo unspecified) | 1 | -15 | -114 | -6 | 45 | 59*

Compound activity deposited in PubChem BioAssay by several laboratories.
